Bioassay records as filed in PubChem BioAssay.
Sampled rows, rich in hits. Any-hit rate of the full collection: about 4%.
Rv3671c protease = Rv3671c serine protease inhibitors, primary screen, biochemical, fluorescence polarization, M. tuberculosis H37Rv; P9WHR9; inhibition, % at 5.96 µM; 320,000 compounds, 0.048% hits; in the data active = inhibition above about 38%;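 also: extracellular domain of Rv3671c used as enzyme; 0% = enzyme with DMSO and 100% = no enzyme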
Mtb FBA inh = Mtb FBA enzyme inhibitors, primary screen, biochemical, fluorescence, strain H37Rv. Fructose-bisphosphate aldolase (Mycobacterium tuberculosis (strain ATCC 25618 / H37Rv)), …. purified M. tuberculosis FBA, fluorescence read-out. inhibition, % at 1 µM. 360,000 compounds, 2.3% hits. AID 588726, 2011; in the data active = inhibition above about 27%;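 also: 0% = vehicle and 100% = reference inhibitor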
UGM FP inh = M. tuberculosis UGM enzyme inhibitors, primary screen, biochemical, fluorescence polarization, single point; UDP-galactopyranose mutase (Mycobacterium tuberculosis (strain ATCC 25618 / H37Rv)), …; purified UGM, fluorescence polarization probe displacement; inhibition, % at 10 µM; 320,000 compounds, 0.06% hits; AID 504406, 2011; in the data active = inhibition above about 10%, passing the limit was not always enough
Target sequence (P9WIQ1 whole entry, looked up): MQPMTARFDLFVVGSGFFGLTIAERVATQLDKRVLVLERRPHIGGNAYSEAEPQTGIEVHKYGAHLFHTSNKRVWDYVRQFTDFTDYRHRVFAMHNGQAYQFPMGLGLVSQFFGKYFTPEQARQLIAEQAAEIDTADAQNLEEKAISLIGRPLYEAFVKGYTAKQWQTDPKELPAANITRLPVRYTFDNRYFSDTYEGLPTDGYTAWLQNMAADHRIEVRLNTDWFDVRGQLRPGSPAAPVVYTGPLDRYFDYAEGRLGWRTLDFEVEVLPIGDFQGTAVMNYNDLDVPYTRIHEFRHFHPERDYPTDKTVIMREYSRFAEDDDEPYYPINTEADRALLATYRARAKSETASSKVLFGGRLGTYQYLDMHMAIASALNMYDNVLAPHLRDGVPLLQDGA
Mtb bLac sens = beta-lactam sensitization of Mtb H37Rv, H37Rv; M. tuberculosis H37Rv growth with meropenem, percent inhibition; inhibition, % at 25 µM; 330,000 compounds, 0.27% hits;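 also: growth measured after seven days incubation then overnight dye step; 0% = bacteria only wells and 100% = bacteria with antibiotic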
RecA intein inh = Mtb RecA intein splicing inhibitors, primary screen, biochemical, fluorescence, HTS; Protein RecA (Mycobacterium tuberculosis (strain ATCC 25618 / H37Rv)), P9WHJ3; cell-free RecA intein splicing; inhibition, % (concentration not given with the values); 290,000 compounds, 0.75% hits; AID 2221, 2009; in the data active = inhibition above about 30%;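 also: 0% = vehicle wells and 100% = reference inhibitor control wells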
GDH-TPI counter = GDH-TPI coupling enzyme inhibitors, primary screen, artefact control for M. tuberculosis FBA inhibitor project, biochemical, absorbance, full deck; inhibition, % at 4.8 µM; GDH-TPI coupled enzyme counterscreen, NADH absorbance; 360,000 compounds, 1.2% hits; in the data active = inhibition above about 30%;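 also: 0% = DMSO wells and 100% = wells lacking the enzyme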
GFP chromophore = counter-screen: blocks GFP chromophore formation, dose response, counter-screen, biochemical, fluorescence, homogeneous; 2,100 compounds, 83% hits; AID 434968, 2010; shares compounds with RecA intein inh; EC50, µM; cell-free GFP chromophore formation
* marks the source's active call; other numbers are inactive results; . = no result shown. Unless noted, no rule for the calls is given here.

SMILES	Rv3671c protease	Mtb FBA inh	UGM FP inh	Mtb bLac sens	RecA intein inh	GDH-TPI counter	GFP chromophore
S=C1Cc2ccccc2N1	.	3.1	.	.	87.7*	-2.5	1.24*
Cc1ccc2nc3c(c(N)c2c1)CCN3C	3.2	24.8	0.8	-1.3	-2.5	-8.8	.
Cc1ccc(O)c(N=CC2=C(O)c3ccccc3C2=O)c1	-15.4	-3.4	1.0	22.1	87.4*	19.8	3.4*
Cc1ccc(C)c(S(=O)(=O)Nc2ccc(O)c3ccccc23)c1	-13.3	0.8	1.3	7.2	95.2*	14.4	0.228*
CC(C)(C)OC(=O)NCCCCCNC(=O)c1[nH]cnc1C(=O)Nc1cc(Br)ccc1F	.	4.4	.	.	.	10.3	.
Cc1cc(-c2ccccc2)nc(N/N=C/c2ccc(N(C)C)cc2)n1	5.2	-0.2	-4.6	97.4	-1.8	31.3*	.
Cc1cc(C(=O)CN2C(=O)c3ccccc3C2=O)c(C)n1C1CC1	-6.3	1.7	-4.8	3.6	98.1*	9.6	>38
O=C1C2=C(c3ccccc31)[N+](=O)C1CCCCC1N2[O-] (stereo unspecified)	-11.7	-0.8	3.2	4.8	81.9*	4.8	7.95*
O=S(=O)(c1cccs1)N1CN(Cc2ccc(F)cc2)c2nc3ccccc3nc21	6.7	6.1	0.7	-8.6	.	6.8	.
CCOC(=O)C1CCCN(c2cc(NCCCO)c([N+](=O)[O-])c3nonc23)C1 (stereo unspecified)	-8.1	.	3.0	-10.4	-6.3	.	.
COc1ccc(C(=O)c2c(C(F)(F)F)oc3c2C(=O)c2ccccc2C3=O)cc1	-64.7	0.2	0.7	67.5	86.8*	7.6	0.132*
O=C(NCC1CCCO1)C(c1cccs1)N(Cc1ccccc1)C(=O)c1ccc(-c2ccccc2)[nH]1 (stereo unspecified)	-11.1	3.0	-4.0	47.2	13.1	3.0	.
O=C(c1c[nH]c(C(=O)C(Cl)(Cl)Cl)c1)c1ccccc1Cl	-2.2	-1.2	-2.7	-4.0	31.9*	-7.5	25*
O=C1C(C2=C(O)c3ccccc3C2=O)=Nc2ccccc21	-10.3	-12.2	0.7	-12.4	47.4*	2.4	1.83*
CC(C)n1cc(CN2CCC(C(=O)Nc3ccc(Oc4ccccc4F)cc3)CC2)cn1	-8.3	2.6	2.7	-3.2	-1.9	7.6	.
COc1cc(N=Nc2ccc(C)cc2S(N)(=O)=O)c(C)cc1N	.	-15.1	.	.	.	11.9	.
O=S1(=O)CCOCCCN1Cc1ccccc1Br	-2.9	-1.3	0.8	-6.2	-1.6	-1.4	.
Cc1ccc(C)c(CC(=O)N2CCCC(c3cc(C(=O)Nc4ccccc4Cl)no3)C2)c1 (stereo unspecified)	.	-2.0	.	.	.	8.2	.
CC1Nc2ncnc(N3CCN(c4ccccc4)CC3)c2N(Cc2ccc(Cl)cc2)C1=O (stereo unspecified)	-1.4	0.8	-0.4	93.4	1.4	20.3	.
CCc1ccc(S(=O)(=O)/N=C2\C=C(NS(=O)(=O)c3ccccc3)C(=O)c3ccccc32)cc1	.	-9.2	.	.	33.8*	13.0	4.02*
Cc1cc(C(=O)N2CCCC(N3CCN(c4cccc(Cl)c4)CC3)C2)nn1C (stereo unspecified)	-3.9	0.0	1.9	-3.4	3.8	1.0	.
CCOc1ccc(Br)cc1S(=O)(=O)Nc1ncn[nH]1	-9.5	-1.4	3.5	-2.3	-2.7	-0.7	.
C/C(CC(=O)Nc1ccc2c(c1)OCCO2)=N\NC(=O)COc1ccccc1C	-7.0	1.4	0.9	-7.2	.	0.8	.
COc1cccc(/C=N/n2c(C3CCCCC3)n[nH]c2=S)c1	-1.9	0.7	1.0	0.7	-0.7	-0.7	.
CCCCn1c(N)c(N(CC(C)C)C(=O)CSc2nnc(C)n2-c2ccccc2)c(=O)[nH]c1=O	.	1.1	.	.	.	-3.5	.
